Rows were chosen to be rich in hits. Some 5.4% of all compounds tested hit in one or more screens of this group.
ALR H2O2 inh = inhibitors of human sulfhydryl oxidase ALR; purified ALR, DTT oxidation, H2O2 HRP-luminol luminescence; inhibition, % (test concentration not listed); hit rate 3.8% among 290,000; AID 485317;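 active = mean replicate inhibition above about 79%, with every replicate also reaching it, limit read from the data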
Exocytosis inh = lytic granule exocytosis inhibition; AID 651702; hit rate 0.66% among 360,000; TALL-104 LAMP-1 surface exposure, flow cytometry; cells stimulated with thapsigargin and PMA; inhibition, % at 10 µM;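 active = inhibition above about 55%, limit read from the data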
PfM18AAP inh = PfM18AAP enzyme inhibition. recombinant PfM18AAP, H-Glu-NHMec fluorogenic cleavage. AID 1822. hit rate 1.2% among 290,000. inhibition, % at 7.35 µM;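 active = inhibition above the campaign mean inhibition over all tested compounds plus 3 SD, cut at about 28% in these data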;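 note: 0% = plate median of test compound wells and 100% = 2 mM ZnCl2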
JMJD2C inh = blocks human GASC-1 demethylase activity; Q9H3R0; GST-JMJD2C(1-420) H3K9me3 demethylation, DELFIA europium; inhibition, % at 2.35 µM; hit rate 0.069% among 330,000; AID 2099;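 active = more than half of a compound's replicate wells show inhibition beyond 50%, single wells judged on their own value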;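 note: signal counts dimethyl H3K9 product captured on neutravidin plate; 0% = median of DMSO wells and 100% = 0.3 times that DMSO median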
Target sequence (Q9H3R0 1-420 limits assumed): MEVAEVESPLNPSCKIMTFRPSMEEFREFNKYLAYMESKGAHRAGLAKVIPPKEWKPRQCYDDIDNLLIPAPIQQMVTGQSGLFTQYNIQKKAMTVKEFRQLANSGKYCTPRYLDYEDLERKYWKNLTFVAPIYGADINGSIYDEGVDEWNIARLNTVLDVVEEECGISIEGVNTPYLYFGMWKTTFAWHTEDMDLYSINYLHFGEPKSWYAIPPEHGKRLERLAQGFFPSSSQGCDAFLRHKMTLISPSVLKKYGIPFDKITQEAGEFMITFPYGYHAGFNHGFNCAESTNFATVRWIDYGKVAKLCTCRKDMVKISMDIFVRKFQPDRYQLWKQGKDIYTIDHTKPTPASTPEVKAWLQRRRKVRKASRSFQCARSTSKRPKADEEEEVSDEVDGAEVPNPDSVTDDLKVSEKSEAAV
SMARCA2 act = activators of SMARCA2 function; activation, % at 9.1 µM; AID 652017; MG213 cells, MMTV-luciferase reporter, dexamethasone, overnight; hit rate 1% among 370,000; in the data active = activation above about 7.8%;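 note: 0% = vehicle wells and 100% = reference activator wells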
beta cell repl = induces beta-cell replication in MIN6 cells. MIN6 cells proliferation, ATPlite luminescence, 48 h; cells starved in 0.2% serum; 100% = growth in 10% serum. proliferation, % at 10 µM. hit rate 0.29% among 330,000. AID 2380;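 active = compounds whose signal lies at least 3.5 SD above the mean of all wells on their plate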;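 note: 0% = DMSO-treated cells in low-serum medium and 100% = 10% serum control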
* marks the source's active call; other numbers are inactive results; . = no result given.

SMILES	ALR H2O2 inh	Exocytosis inh	PfM18AAP inh	JMJD2C inh	SMARCA2 act	beta cell repl
COC(=O)c1c(-c2ccc(C)cc2)csc1NC(=O)c1c(-c2ccccc2)noc1C	-2.1	.	-2.5	-2.0	-1.2	-3.6
COc1ccc(NC(=O)/C(C#N)=C/c2ncc([N+](=O)[O-])n2C)c(OC)c1	-9.8	97.0*	1.4	5.0	-0.3	-2.4
COc1ccc2c(c1)[C@@H](NC(=O)c1ccncc1)[C@@H]1Cc3ccccc3[C@H]21	.	.	.	.	-4.0	.
O=C(NC1CCCCN(Cc2ccc(Cl)cc2)C1=O)c1ccc(F)cc1 (configuration not stated)	.	.	.	.	-3.8	.
Cc1ncc(CSCC(=O)Nc2cc(C(F)(F)F)ccc2Cl)c(CO)c1O	94.2*	8.1	-14.3	2.5	-1.0	1.5
CCOc1ccccc1C1N=C(c2ccc(OC)cc2)CC(c2ccccc2O)N1 (configuration not stated)	96.2*	16.0	4.8	2.3	2.8	-6.8
CC(=O)N1[C@H](Cc2ccccc2)C=C[C@]1(C)C(=O)NCCc1c[nH]c2ccccc12	99.2*	-3.1	-6.7	-2.4	1.7	1.0
CCN1CCCCC(NC(=O)c2ccc(F)c(F)c2)C1=O (configuration not stated)	.	.	.	.	-3.4	.
COc1ccc(OC)c(S(=O)(=O)N2CCCC(c3noc(-c4ccc(C)cc4)n3)C2)c1 (configuration not stated)	.	.	.	.	-2.5	.
Nc1cc(C(=O)O)c(N)c2c1C(=O)c1ccccc1C2=O	99.5*	4.1	6.8	5.3	.	0.1
CCNC(=O)N1CCN(c2ccc(N3CCN(C(=O)NCC)[C@@H](C)C3)c(C)c2)[C@H](C)C1	.	.	.	.	-3.9	.
CCCC(=O)N1CCC[C@]2(CC[C@H](CCC(=O)OCC)O2)C1	.	.	.	.	1.0	.
Cn1c(=O)[nH]c(Nc2ccc(F)cc2)c([N+](=O)[O-])c1=O	5.2	7.1	-17.3	7.5	4.3	0.3
Cc1ccc(Cn2cc(CN3[C@H](c4ccccc4)COc4cc(Br)ccc4S3(=O)=O)nn2)cc1	.	.	.	.	-2.5	.
O=C(/C=C\c1cn(-c2ccccc2)nc1-c1ccccc1)Nc1nccs1	-2.5	8.2	-1.3	-5.6	-1.4	-6.1
CCn1nc(NS(=O)(=O)c2cccc3nonc23)c2cc3ccc(C)cc3nc21	91.4*	-1.3	-0.1	-31.6	.	-2.7
CCO[C@@H]1OC(C(N)=O)=C[C@H](C(C)(C)C)[C@H]1CCCO	4.6	0.5	.	-5.2	1.0	5.2
COC(=O)c1cc2c(c3c4cc(F)ccc4n(S(=O)(=O)c4ccc(C)cc4)c13)C(=O)N(Cc1ccc(C(F)(F)F)cc1)C2	.	.	.	.	-0.9	.
Cc1ccccc1CN1CCCCC(NC(=O)c2cccc(C(F)(F)F)c2)C1=O (configuration not stated)	.	.	.	.	-0.7	.
COc1ccc(-c2nc(CS(=O)CC(=O)NCCN3CCCCC3C)c(C)o2)cc1OC (configuration not stated)	99.5*	2.3	-4.1	2.1	-0.6	0.4
Cc1nnc(SCC(=O)c2ccc([N+](=O)[O-])cc2)s1	-15.4	-1.8	6.1	2.4	-1.9	-5.0
Cc1ccc(NC(=O)CN2C(=O)N/C(=C/c3cccn3-c3ccc(C(=O)O)cc3)C2=O)cc1	97.0*	-1.9	5.4	35.8	-2.6	.
CN(C(=S)Nc1ccc(SC(F)F)cc1)c1ccc(O)cc1	81.1*	14.0	22.4	-3.6	-1.7	0.1
CCOc1ccc2nc(SC(C)C(N)=O)[nH]c2c1 (configuration not stated)	.	-0.9	3.2	-4.1	7.9*	-2.3
COc1cccc(CNc2ccc(N3CCCCC3)cc2)c1OC	96.5*	3.6	8.3	.	-1.2	-4.1
CCOc1cccc(/C=N/NC(=O)CC2C(=O)NN=C2C)c1O (configuration not stated)	98.2*	3.5	7.6	1.1	1.4	-1.3
CCCc1c(-c2ccc(F)cc2F)ncn1Cc1cccc(-c2ccccc2)c1	.	35.1	.	.	-12.7	.
CN(C(=O)CSc1nc2ccccc2s1)c1c(N)n(Cc2ccccc2)c(=O)[nH]c1=O	99.0*	0.8	-6.6	-0.8	-2.3	-4.2
C=CCn1cccc(C(=O)Nc2ccc(N(C)C)cc2)c1=O	98.8*	-18.1	14.6	-3.3	2.3	-1.3
Cc1c(C=O)c2cc(OCc3ccccc3)ccc2n1C	-1.0	69.2*	1.4	11.1	-0.1	0.2

High-throughput results as filed in PubChem BioAssay.
